# Measurements: PubChem BioAssay AID2330 (Broad Institute, 2010)
# Out of some 37,000 compounds screened, about 2,800 (7.6%) were called active. Roughly 1% stayed inconclusive and do not appear here. No stated cut-off is given here; in the data, active means inhibition above about 80%; inconclusive means no clear call, values can overlap the other calls; inactive means below that. This excerpt belongs to a sample that is enriched for actives.
# Assay: NOMO-1 AML cell viability reduction, primary screen, STK33 inhibitor project, CellTiter-Glo luminescence (AID 2330)
# Conditions: NOMO-1 AML viability, 72 h, hits give high values, concentration not given here
row,Structure (SMILES),inhibition
1,O=C1c2ccccc2S(=O)c2ccccc2S(=O)(=O)N1Cc1ccccc1 (centres undefined),117% (active)
2,C[C@H]1CN([C@@H](C)CO)C(=O)c2cccc(NS(=O)(=O)c3ccccc3)c2O[C@@H]1CN(C)S(=O)(=O)c1cn(C)cn1,-9.26% (inactive)
3,Cc1cc(C(=O)Nc2cccc3c2O[C@@H](CN(C)Cc2ccc4c(c2)OCO4)[C@@H](C)CN([C@@H](C)CO)C3=O)n(C)n1,9.25% (inactive)
4,C[C@@H]1CN([C@H](C)CO)C(=O)c2cc(NS(=O)(=O)c3cccs3)ccc2O[C@H]1CN(C)Cc1ccncc1,-4.5% (inactive)
5,C[C@H](CO)N1C[C@H](C)[C@H](CN(C)C)Oc2c(NC(=O)C3CCOCC3)cccc2C1=O,-4.27% (inactive)
6,CCc1cc(C)cc(OCC(O)Cn2cnc3ccccc32)c1 (centres undefined),50.9% (inactive)
7,Cc1ccc(OCc2n[nH]c(=S)n2C2CCCCC2)c2c1CCC2,111% (active)
8,CCn1c(SCC(=O)Nc2cc(Cl)ccc2OC)nnc1-c1ccc(Br)cc1,25% (inactive)
9,COc1cc(NC(=O)COc2ccc(Br)cc2)ccc1NC(=O)c1ccccc1Cl,13.7% (inactive)
10,C[C@@H]1CN([C@@H](C)CO)C(=O)c2cc(NC(=O)Cc3ccccc3)ccc2O[C@@H]1CN(C)Cc1ccc(Oc2ccccc2)cc1,112% (active)
11,CC1(C)CC[C@@]2(C(=O)O)C(C1)C1=CCC3[C@@]4(C)CC[C@H](O)C(C)(C)C4CC[C@@]3(C)[C@]1(C)C[C@H]2O (some centres undefined),108% (active)
12,C[C@@H]1CN([C@H](C)CO)C(=O)c2cccc(NS(=O)(=O)c3cn(C)cn3)c2O[C@@H]1CN(C)Cc1ccc(C(F)(F)F)cc1,-20.1% (inactive)
13,c1ccc(-n2c(SCc3nc4ccccc4s3)nnc2-c2ccncc2)cc1,37.8% (inactive)
14,C[C@@H]1CN([C@H](C)CO)C(=O)c2cc(NC(=O)Nc3ccc(F)cc3)ccc2O[C@@H]1CN(C)Cc1ccc(Cl)c(Cl)c1,62.8% (inactive)
15,O=S(=O)(c1ccc(Cl)cc1)c1nc(-c2ccccc2F)oc1NCCN1CCOCC1,16.2% (inactive)
16,COc1ccc(OC)c(NC(=O)CSc2nc(-c3ccccc3)cc(=O)[nH]2)c1,5.5% (inactive)
17,Cc1cc(C)n2nc(SCC(=O)Nc3ccccc3[N+](=O)[O-])nc2n1,4.39% (inactive)
18,COc1ccc(CN(C)C[C@@H]2Oc3ccc(NC(=O)Nc4ccc5c(c4)OCO5)cc3CC(=O)N([C@H](C)CO)C[C@H]2C)cc1,8.79% (inactive)
19,C[C@@H]1CN([C@@H](C)CO)C(=O)Cc2cc(NC(=O)CCCCCC(=O)Nc3ccccc3N)ccc2O[C@@H]1CN(C)C(=O)NC1CCCCC1,8.04% (inactive)
